Data reported in PubChem BioAssay (NCATS).
Values without a mark were called inactive. No rule for the calls is given here.

Tested on: HIV-1 nucleocapsid protein NCp7 (binding to TG oligonucleotide)
Assay: HIV Nucleocapsid (AID 346);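 also: potency is for inhibitors that block NC binding and lower polarization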
Conditions: HIV-1 NC / fluorescein-TGTGTGTG probe, fluorescence polarization
Procedure, shortened: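 10 nM TG4xF probe with 100 nM nucleocapsid protein in high-salt Hepes pH 7.5 (250mM NaCl) containing 1uM ZnCl2 and reducing agents. Compound inhibition of binding was read as fluorescein polarization after 1 hr at room temperature.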
Potency is read from the fitted curve at half-maximal effect.

SMILES | Potency [µM]
O=C(c1ccncc1)N1CCC2(CC1)CN(c1ccc(-c3ccccc3)cc1)C2 | > 20
Cc1cccc(CNc2ccnc(-c3ccccc3Cl)n2)c1 | > 20
COc1cccc(Cn2c(=O)c(-c3cccs3)nc3cnc(N4CCNCC4)nc32)c1 | > 20
COc1ccc(-c2nc3cnc(N4CCNCC4)nc3n(C)c2=O)cc1 | > 20
c1cncc(-c2nc(NCCN3CCOCC3)c3ccccc3n2)c1 | > 20
CC(=O)NCCNc1nc(-c2cccc(NS(C)(=O)=O)c2)nc2ccccc12 | > 20
COCC(=O)N1CCC2(CC1)CN(C(c1ccccc1)c1ccccc1)C2 | > 20
COc1ccccc1-c1ccc2ncnc(Nc3ccccc3)c2c1 | > 20
FC(F)(F)c1cc(CN2CC3(CCNCC3)C2)cc(C(F)(F)F)c1 | > 20
Cc1cccc(CNc2ncncc2-c2ccccc2CN(C)C)c1 | > 20
O=C(c1ccco1)N1CCC2(CCCN(Cc3ccncc3)C2)CC1 | > 20
CC(C)CN1CC[C@@]2(CCCN(S(=O)(=O)c3ccccc3)C2)C1 | > 20
CC(=O)N1CCC[C@@]2(CCN(C(c3ccccc3)c3ccccc3)C2)C1 | > 20
CC(=O)N1CCC2(CCCN(Cc3ccccc3)C2)CC1 | > 20
COc1ncc2nc(-c3ccc(F)cc3)c(=O)n(CCC#N)c2n1 | > 20
COc1ccccc1CNc1ncnc2ccc(-c3cccc(NS(C)(=O)=O)c3)cc12 | > 20
CS(=O)(=O)N1CCC2(CCCN(C(=O)Nc3cccc(F)c3)C2)CC1 | > 20
CC(=O)N1CCC2(CC1)CCN(c1ccccc1)CC2 | > 20
COC(=O)N1CCC[C@@]2(CCN(C(=O)NC(C)C)C2)C1 | > 20
O=C(c1cnccn1)N1CCC2(CCCN(C(c3ccccc3)c3ccccc3)C2)CC1 | > 20

SMILES | Potency [µM]
Cc1noc(C)c1-c1ccc2ncnc(N3CCC(C(=O)O)CC3)c2c1 | > 20
COc1ccc2[nH]cc(CCNc3ncncc3-c3ccc4c(c3)OCO4)c2c1 | > 20
CC(=O)N1CCC2(CC1)CCN(C(c1ccccc1)c1ccccc1)CC2 | > 20
O=C(c1cnccn1)N1CCC[C@@]2(CCN(Cc3cc(C(F)(F)F)cc(C(F)(F)F)c3)C2)C1 | > 20
CN1CCN(c2ncc3nc(-c4ccccc4)c(=O)n(Cc4cccs4)c3n2)CC1 | > 20
Cc1noc(C)c1C(=O)N1CCC2(CCCN(Cc3ccc(C#N)cc3)C2)CC1 | > 20
N#Cc1ccc(CN2CC[C@@]3(CCCN(C(=O)c4cnccn4)C3)C2)cc1 | > 20
Cn1c(=O)c(-c2ccccc2)nc2cnc(Nc3ccccc3)nc21 | > 4
COc1cccc(-c2nccc(NC3CCNCC3)n2)c1 | > 20
COCCn1c(=O)c(C)nc2cnc(OCc3ccccc3)nc21 | > 20
COc1ccc(-c2nc3cnc(OC)nc3n(Cc3cccc(OC)c3)c2=O)cc1 | > 20
O=C(c1cc(C(F)(F)F)cc(C(F)(F)F)c1)N1CCC2(CCN(Cc3nccs3)CC2)CC1 | > 20
COc1ncc2nc(-c3cccc(C#N)c3)c(=O)n(CCC#N)c2n1 | > 20
COc1ccc(Oc2ncc3nc(C)c(=O)n(Cc4cccs4)c3n2)cc1 | > 20
COc1ccc(-c2nc3cnc(N4CCOCC4)nc3n(C)c2=O)cc1 | > 20
CC(=O)NCCNc1nc(-c2cccc(C#N)c2)nc2ccccc12 | > 20
CN1CCN(c2ncncc2-c2ccoc2)CC1 | > 20
O=C(c1cccc(F)c1)N1CCC2(CCCN(C(c3ccccc3)c3ccccc3)C2)CC1 | > 20
CS(=O)(=O)Nc1cccc(-c2nc(Nc3ccc(F)cc3)c3ccccc3n2)c1 | > 20
O=C(c1ccco1)N1CCC2(CCCN(C(c3ccccc3)c3ccccc3)C2)CC1 | > 20

SMILES | Potency [µM]
Cc1noc(C)c1C(=O)N1CCC2(CC1)CCN(C(c1ccccc1)c1ccccc1)CC2 | > 20
COc1ccc(CNc2nc(-c3ccc(C(=O)N(C)C)cc3)nc3ccccc23)c(OC)c1 | > 20
N#Cc1cccc(NC(=O)N2CC3(CCN(C(=O)c4ccco4)CC3)C2)c1 | > 20
O=c1c(-c2ccc(F)cc2)nc2cnc(Nc3ccccc3)nc2n1C[C@H]1CCCO1 | > 20
COc1ccccc1CN1CCCC2(CCN(C(=O)c3cc(C(F)(F)F)cc(C(F)(F)F)c3)CC2)C1 | > 20
Cn1c(=O)c(-c2cc(F)cc(F)c2)nc2cnc(Oc3cccc(Cl)c3)nc21 | > 20
COc1ccc2[nH]cc(CCNc3ccnc(-c4cccc(C#N)c4)n3)c2c1 | > 20
COC(=O)N1CCC2(CCCN(c3ccc(-c4ccccc4)cc3)C2)CC1 | > 20
COCCNc1cc(-c2ccccc2CN(C)C)ncn1 | > 20
Clc1ccccc1-c1nc(Nc2ccncc2)c2ccccc2n1 | > 20
CN(C)C(=O)c1ccc(-c2ccc3ncnc(Nc4ccc(F)cc4)c3c2)cc1 | > 20
CN(C)c1ccc(-c2cc(NCc3ccccc3)ncn2)cc1 | > 20
CS(=O)(=O)N1CCC2(CCN(C(c3ccccc3)c3ccccc3)CC2)CC1 | > 20
COc1ccc(Oc2ncc3nc(-c4ccc(Cl)cc4)c(=O)n(C[C@H]4CCCO4)c3n2)cc1 | > 20
COc1ccc(-c2nc3cnc(OC)nc3n(C[C@H]3CCCO3)c2=O)cc1 | > 20
c1cncc(-c2ccc3ncnc(N4CCNCC4)c3c2)c1 | > 20
Clc1ccccc1-c1nc(N2CCNCC2)c2ccccc2n1 | > 20
Cc1cnc(CNc2ncnc3ccc(-c4ccccc4Cl)cc23)cn1 | > 20
CNc1ncnc2ccc(-c3ccccc3OC)cc12 | > 20
CC(C)CN1CCC2(CC1)CCN(C(=O)c1cccn1C)CC2 | > 20
